Sampled rows, rich in hits. Any-hit rate of the full collection: about 1.4%.
PV pol inh: poliovirus RNA polymerase inhibition; % elongation, % (compound at 16.7 µg/mL); AID 588519; poliovirus polymerase elongation, fluorescence polarization; hits give low values; P03300; 0.66% of 150,000 active; in the data active means % elongation below about 90%
MenB inh: Mtb MenB enzyme inhibition; inhibition, % (concentration not given with the values); 0.43% of 100,000 active; MenB enzyme assay, absorbance read-out; P9WNP5; AID 540299; in the data active means inhibition above about 21%, passing the limit was not always enough
Mtb MbtI inh: MbtI salicylate synthase inhibition. purified MbtI enzyme, fluorescence intensity read-out. inhibition, % (no concentration beside the values). 0.89% of 100,000 active; in the data active means inhibition mostly above about 56%, no sharp cut-off; inactive means mostly below about 77%
Target sequence (P9WFX0 whole entry, looked up): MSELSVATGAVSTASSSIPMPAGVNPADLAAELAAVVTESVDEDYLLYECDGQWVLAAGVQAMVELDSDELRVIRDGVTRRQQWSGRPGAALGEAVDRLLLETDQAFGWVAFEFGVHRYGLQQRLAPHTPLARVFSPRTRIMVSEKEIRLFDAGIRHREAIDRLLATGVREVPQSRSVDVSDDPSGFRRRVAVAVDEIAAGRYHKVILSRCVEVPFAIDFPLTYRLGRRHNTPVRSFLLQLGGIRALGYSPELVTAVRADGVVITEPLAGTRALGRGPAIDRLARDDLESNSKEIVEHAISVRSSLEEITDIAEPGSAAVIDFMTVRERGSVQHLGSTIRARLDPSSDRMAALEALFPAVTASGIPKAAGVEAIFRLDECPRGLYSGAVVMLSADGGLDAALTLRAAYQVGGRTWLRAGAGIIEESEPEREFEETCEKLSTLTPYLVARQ
* marks the source's active call; other numbers are inactive results; . = no result given.

SMILES	PV pol inh	MenB inh	Mtb MbtI inh
COC(=O)c1ccc[nH]c1=S	100	-2	61
O=C(NCCc1ccc(Cl)cc1)C1CCN(S(=O)(=O)c2ccc3c(c2)OCCO3)CC1	104	-19	0
C=Cc1ccc(C=C)cc1	64*	23	72*
N#CC1=C(SCc2ccccc2)SC(c2ccc(C(=O)O)cc2)NC1=O (configuration not stated)	86*	25	9
CC(C)C(NC(=O)c1ccccc1)C(=O)OCc1cc(=O)n2ccsc2n1 (configuration not stated)	101	10	20
CN(C)CCCNCc1ccco1	103	-22	-2
N#Cc1cccn1Cc1ccc(F)cc1Cl	.	.	-14
CC1(O)CC(=O)N(c2ccccc2)O1 (configuration not stated)	.	.	4
CN1C(=O)c2ccccc2N(C)C1c1ccc(F)cc1 (configuration not stated)	101	1	89
CCNc1nc(Cl)nc(NCC)n1	101	.	-3
CC1(C)Cc2ccccc2C2=NNC(=O)C2=N1	84*	6	5
CCN(CC)c1nc2n(c(=S)n1)CCS2	102	30*	-2
NC(=O)CSc1ncccc1C(=O)O	95	15	8
Cc1ccc(N2CCN(C(=O)c3cnn(-c4ccc(C)c(C)c4)c3C3CCNCC3)CC2)c(C)c1	74*	.	.
Cc1ccc(Cc2c[nH]c(=S)s2)cc1	103	-65	90*
O=C(O)CC1C(=O)NN=C2c3ccccc3N=CN21 (configuration not stated)	78*	-20	26
COC(=O)c1cc(OC)c(OC)cc1NC(=O)CSc1nnnn1-c1ccccc1OC	101	-2	44
Cc1cc(C)n2nc(SC(C)C(=O)NC(=O)NC3CCCCC3)nc2n1 (configuration not stated)	102	-40	5
CCC(O)c1nc2ccccc2n1CCOc1ccccc1 (configuration not stated)	105	-14	-3
CC1Cc2ccccc2N1C(=O)CSc1nc(N)cc(N)n1 (configuration not stated)	104	-10	-9
CC1Cc2ccccc2N1C(=O)/C=C/c1cccc(F)c1 (configuration not stated)	98	-5	14
C/C(=N\NC(=S)NC1CCCCC1)c1ccc(O)cc1	92	-5	90*
O=C(OCC(=O)N1CCN(C(=O)c2ccco2)CC1)c1ccccc1NS(=O)(=O)c1ccc(F)c(F)c1	96	-12	12
Oc1oc(-c2ccccc2)nc1C=Nc1cccnc1	101	-53	-2
Cc1ccc(NC(=O)c2cc3c(Cl)nc4ccc(C)cc4c3s2)c(Cl)c1	63*	.	.
SMILES	PV pol inh	MenB inh	Mtb MbtI inh
CNC(=O)c1sc(=S)n(-c2ccccc2)c1N	100	-14	66*
O=S(=O)(NCc1ccccc1Cl)c1cccc(S(=O)(=O)N2CCOCC2)c1	101	17	-8
Cc1ccc(Cn2nc(C)c(/C=C/C(=O)O)c2Cl)cc1	97	-13	5
COc1cccc(NC(=O)c2cn(C3CCCC3)c(=O)c3c2c2ccccc2n3C)c1	102	-19	9
CCOC(=O)c1c(C)[nH]c(C)c1S(=O)(=O)N1CCCC(C(=O)Nc2ccccc2OCC)C1 (configuration not stated)	-7.0*	.	.
CC1(C)NC(=O)NC1=O	100	-3	.
Nc1nonc1/C(=N/O)N1CCCC1	101	26	8
CS(=O)(=O)NNc1nccc(-c2cccnc2)n1	101	-18	87*
CCOC(=O)c1sc(NC(=O)C2c3ccccc3Oc3ccccc32)c(C#N)c1C	76*	.	.
O=C1OC2(c3ccccc3)C3CCCC2C13Sc1ccccc1	108	-20	.
O=C(O)CSCC(=O)NC1CCCCNC1=O (configuration not stated)	104	-28	4
Cc1nc2c3ccccc3nc(NNC(=O)CCC(=O)O)n2n1	105	.	.
O=C1OC2C(C(=O)O)Sc3c(sc(=O)n3-c3ccccc3)C2c2cc(Br)ccc21 (configuration not stated)	100	39*	-7
Cc1cc(C)c2[nH]c(=O)c(CNCC3CCCO3)cc2c1 (configuration not stated)	100	-1	80
CN(C)c1ncc(C(=O)NCc2ccccc2Cl)cn1	106	.	.
C[C@]12CCC(=O)C=C1CCC1C2[C@@H](O)C[C@@]2(C)C1CC[C@]2(O)C(=O)COC(=O)CCC(=O)O (some centres not stated)	99	-5	-1
CNC(=S)N1CCc2sccc2C1c1ccc(Cl)cc1 (configuration not stated)	102	-5	-10
Cn1c(=O)c2c(ncn2C)n(C)c1=O	100	4	-29
NC1=CC(=O)c2ccccc2C1=O	88*	-66	66
Cc1ccc(C(=O)Nc2ccc3c(c2)OCO3)cc1	99	-18	.
Cc1cccc(NC(=O)CSc2ccc(-c3ccccn3)nn2)c1	113	.	.
CC1(C)CC(=O)c2c(nc3cc(Cl)ccc3c2N)C1	99	-5	9
FC(F)(F)CN(Cn1nc(-c2ccco2)oc1=S)Cn1nc(-c2ccco2)oc1=S	76*	-8	80
O=C(NCCc1ccc(Cl)cc1)C1CCN(C(=O)NC2CCCCC2)CC1	103	-42	-9
CC1(C)Cc2c(C#N)c(N)sc(=S)c2CO1	99	-32	37
SMILES	PV pol inh	MenB inh	Mtb MbtI inh
CCOc1ccc(-c2cn3c(n2)sc2cc(C(=O)NCCCN(CC)CC)ccc23)cc1	101	.	.
c1ccc(C2CCC(NCCN3CCOCC3)CC2)cc1 (configuration not stated)	100	-8	-18
CCn1c(SCC#N)nnc1-c1cccc(C)c1	102	19	4
O=C(OCC1CCNCC1)c1ccc(F)cc1	102	27*	14
COc1ccc(-c2nn(C)c3sc(C(=O)NCCN(C)C)cc23)cc1OC	60*	.	.
CC(C)(C)OC(=O)N1CCC(c2c(C(=O)N3CCCCC3)cnn2-c2ccccc2Cl)CC1	108	.	.
Oc1cccc(Cn2c(-c3cccc(O)c3)nc3ccccc32)c1	.	.	-10
CN(Cc1ccccc1)S(=O)(=O)c1nnc(NC(=O)c2ccccc2Cl)s1	114	.	.
Cc1ccc(N2C(=O)C=CC2=O)cc1	103	7	100*
O=c1oc2cc(Cl)c(O)c(Cl)c2s1	102	-53	99*
CCC(C)(C)C(=O)Nc1cc(C)cc(C)c1	103	-10	.
Cc1nn(-c2ccccc2Cl)c2nc(-c3ccco3)cc(C(=O)NN)c12	88*	2	103
N=C(N)SCC(=O)Nc1ccccc1	100	23*	4
CC(CC(=O)O)C(=O)c1ccc(Cl)cc1 (configuration not stated)	103	.	-14
NC(=S)Cc1nc(-c2ccccc2)cs1	97	-53	10
Cc1cc(=O)[nH]c(SCC(=O)c2ccc3c(c2)NC(=O)CO3)n1	103	16	29
CC1(O)CC(C(F)(F)OC(F)(F)F)=NN1S(=O)(=O)c1ccccc1 (configuration not stated)	104	-10	-70
CCN(C(=O)c1ccc2c(=O)n3c(nc2c1)CCCCC3)c1cc(Cl)ccc1OC	105	-17	-14
Cc1ccccc1N1C(=O)NC(=O)/C(=C\C=C\c2ccco2)C1=O	104	-129	66*

Compound activity from PubChem.
